± gives the standard deviation. In all, about 6,200 sequences were measured (“pre-steady-state target cleavage rate”: median about 0.29, highest 2% from about 2 on). The sample holds the highest values, similar sequences and a random draw of the others, so the mix is not that of the screen.
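Further: 1 nM active piRISC with 0.1 nM target library at 33 °C single turnover.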

This assay relates to MIWI (PIWIL1) piRISC loaded with piRNA #1 (30 nt). Put plainly: pre-steady-state target cleavage rate (min^-1); MIWI and MILI are mouse PIWI proteins and EfPiwi is from a freshwater sponge; tags in brackets are library labels; higher = faster piRNA-guided slicing of the target. To be noted: guide: piRNA #1 5'p-UGAGGUAGUAGGUUGUAUAGUAUCCAGAGG; auxiliary factor: 500 nM mouse GTSF1. In short, it runs like this: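 Three pooled Cleave-'n-Seq trials supplied the data, with k3 capped at 0.0001 min^-1. In each, […] transcribed, DNA-blocked target RNA library and 1 nM active affinity-purified piRISC with one synthetic guide reacted in HEPES–potassium acetate buffer at 33 °C for 0–8 or 0–960 min, with or without 500 nM GTSF1 partner protein. Uncleaved targets were sequenced and normalised to depth and to weakly complementary targets. A burst-and-steady-state fit provided the pre-steady-state cleavage rate.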
For the sequence GGUCUCGAUACUUUACAACCUACUACCUCA, the “pre-steady-state target cleavage rate” value was 1.54 ± 0.093.

As for CCUCUGGAUACUAUACAACCUACUACACUCA, the “pre-steady-state target cleavage rate” value amounted to 0.874 ± 0.073. With CCUCUGGAUACCUAUACAACCUACUACCUCA the figure was 1.18 ± 0.072. Then CCUGUGCAUACUAUACAACCUACUACCUCA, with 2.3 ± 0.15; and CUCUGGAUACUAUACAACCUACUACCUCA, with 2.17 ± 0.14; and GGAGACGAUACUAUACAACCUACUACCUCCA, with 2.06 ± 0.12. In the case of GCUCUGGAUACUAUACAACCUACUAACCUCA, the “pre-steady-state target cleavage rate” value came to 1.71 ± 0.11.

For the sequence CAUCUGGAUACUAUACAACCUACUACCUCA, the “pre-steady-state target cleavage rate” value was found to be 1.37 ± 0.066. Regarding GCUCAGCAUACUAUACAACCUACUACCUCA, the “pre-steady-state target cleavage rate” value turned out to be 1.83 ± 0.11.

Consider GCACUGGAUACUAUACAACCUACUACCUCA, for which the “pre-steady-state target cleavage rate” value was 1.81 ± 0.093. Consider GGACUGGAUACUAUACAACCUAGAACCUCA, for which the “pre-steady-state target cleavage rate” value is 0.0154 ± 0.004. Turning to GGAGACCAUACUAUACAACCUACUACCAUCA, the “pre-steady-state target cleavage rate” value came out at 1.35 ± 0.087. Then CCUCUGGAUACUAUUCAACCUACAACCUCA, with 1.62 ± 0.13; and CCUCUGGAUACUAUACAACCUACUUCCACA, with 0.337 ± 0.05; and GCUCAUGGAUACUAUACAACCUACUACCUCA, with 1.98 ± 0.1.

Regarding GGAGUGGAUAGUAUACAACCUACUAGCUCA, the “pre-steady-state target cleavage rate” value is 0.0218 ± 0.0063. Take CCUCUCGAUACUAUACAACCUACUACCUGA: the “pre-steady-state target cleavage rate” value was 0.985 ± 0.087. Then GCUCUGGAUACUAUACAACCUACAUGCUCA, with 0.589 ± 0.072; and CCUCACGAUACUAUACAACCUACUACCUCA, with 2.1 ± 0.12.

With GGAGACCUUACUAUUCAACCUACUACGUCA, the “pre-steady-state target cleavage rate” value was 0.678 ± 0.064. With GGUCUGCAUACUAUACAACCUACUACCUCA the figure was 1.71 ± 0.1; with GCUCAGGAUACUUUACAACCUACUACCUCA, 1.81 ± 0.11; with GGUUGGAUACUAUACAACCUACUACCUCA, 1.78 ± 0.1. Consider CCUCUGGUUACUAAACAACCUACUACCUCA, for which the “pre-steady-state target cleavage rate” value was determined as 2.34 ± 0.16.

For the sequence GGAGUGGAUACUAUACAACCUACUGACCUCA, the “pre-steady-state target cleavage rate” value was 0.489 ± 0.043. In the case of CCUCUGGAUACUAUACAACCUACAACCUCA, the “pre-steady-state target cleavage rate” value came out at 1.56 ± 0.1.

GCUCUGGUUACAAUACAACCUACUACCUCA: the “pre-steady-state target cleavage rate” value came out at 1.98 ± 0.12. Then GGAGACCUAUCUAUAGAACCUAGUACCUCA, with 0.0363 ± 0.0089.

In the case of GCUCAGGAUACUAUUCAACCUACUACCUCA, the “pre-steady-state target cleavage rate” value came to 2.09 ± 0.13. Then CCUCAUGGAUACUAUACAACCUACUACCUCA, with 2.31 ± 0.13; and CCUCUGGAUACUAUACAACCUCACUACCUCA, with 0.0086 ± 0.0033; and GGAGACCUAACUAUAGAACCUACUACCUGA, with 0.188 ± 0.066.

As for GGAGUGGAUACUAUACUACCUACUACCUGA, the “pre-steady-state target cleavage rate” value came to 0.329 ± 0.052.

GCUCAGGAUACUAUACAACCUACAACCUCA: the “pre-steady-state target cleavage rate” value is 0.866 ± 0.076. On to GGUCUGGAUACAAUACAACCUAGUACCUCA, for which the “pre-steady-state target cleavage rate” value is 0.562 ± 0.054. Then CCUCUGGAUACUAUACAACCUCCUACCUCA, with 1.32 ± 0.068; and GGACUGGAUACUAUACAACCUACGUACCUCA, with 0.656 ± 0.089; and GGUCUGGAUUCUAUAGAACCUACUACCUCA, with 0.979 ± 0.064. CCUCUGAAUACUAUACAACCUACUACCUCA: the “pre-steady-state target cleavage rate” value was determined as 2.09 ± 0.13. For the sequence GCUCUGAUACUAUACAACCUACUACCUCA, the “pre-steady-state target cleavage rate” value was determined as 1.9 ± 0.12.

The values are drawn from the supplement of paper PMC10338343.
